Several values for one entry are separate records, joined by “and”; a condition that tells them apart may be missing. Equal values may be shown once. Among all 5,500 compounds or so, about 2,000 (36%) were called active. About 18% were inconclusive and are not listed. No stated cut-off is given here; in the data, active means normalized growth mostly below about 0.91 (no sharp cut-off); inconclusive means no clear call, values can overlap the other calls; inactive means mostly above about 0.92. This is one part of the list. A structure can be active in one record and inactive in another.
Test: chemical genetic growth profiling, strain panel (AID 1159580);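 further: tested at 20 µM; growth read once vehicle control cultures reached saturation at 30 °C; 1 = growth at the plate median or of vehicle wells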
Settings: S. cerevisiae deletion strains, growth OD

Q: Which results are given for `CN1CCN(CCCN2c3ccccc3Sc3ccc(C(F)(F)F)cc32)CC1`?
A: normalized growth (locus YAL013W, strain DEP1, stronger effect = lower value): 0.065 (active) and 0.82 (active); normalized growth (locus YAL021C, strain ccr4, stronger effect = lower value): 0.0696 (active); normalized growth (locus YAL026C, strain drs2, stronger effect = lower value): 0.0611 (active); normalized growth (locus YAL030W, strain snc1, stronger effect = lower value): 0.0651 (active); normalized growth (locus YAL040C, strain CLN3, stronger effect = lower value): 0.989 (inactive); normalized growth (locus YBL061C, strain skt5, stronger effect = lower value): 0.0653 (active); normalized growth (locus YBR009C, strain hhf1, stronger effect = lower value): 0.0647 (active); normalized growth (locus YBR021W, strain FUR4, stronger effect = lower value): 0.102 (active); normalized growth (locus YBR023C, strain chs3, stronger effect = lower value): 0.0673 (active); normalized growth (locus YBR171W, strain sec66, stronger effect = lower value): 0.0984 (active); normalized growth (locus YBR229C, strain ROT2, stronger effect = lower value): 0.0712 (active); normalized growth (locus YBR231C, strain swc5, stronger effect = lower value): 0.0679 (active); normalized growth (locus YBR279W, strain paf1, stronger effect = lower value): 0.0731 (active); normalized growth (locus YCL011C, strain gbp2, stronger effect = lower value): 0.0652 (active); normalized growth (locus YCL016C, strain dcc1, stronger effect = lower value): 0.0786 (active); normalized growth (locus YCL029C, strain bik1, stronger effect = lower value): 0.0752 (active); normalized growth (locus YCL061C, strain MRC1 (second series), stronger effect = lower value): 0.969 (inactive); normalized growth (locus YCL061C, strain MRC1, stronger effect = lower value): 0.0741 (active); normalized growth (locus YCL069W, strain vba3, stronger effect = lower value): 0.0697 (active); normalized growth (locus YCR088W, strain abp1, stronger effect = lower value): 0.0705 (active); normalized growth (locus YDL005C, strain med2, stronger effect = lower value): 0.412 (active); normalized growth (locus YDL035C, strain GPR1, stronger effect = lower value): 0.061 (active); normalized growth (locus YDL040C, strain nat1, stronger effect = lower value): 0.0906 (active); normalized growth (locus YDL074C, strain BRE1, stronger effect = lower value): 0.0975 (active); normalized growth (locus YDL101C, strain DUN1, stronger effect = lower value): 0.0711 (active); normalized growth (locus YDL134C, strain PPH21, stronger effect = lower value): 0.0567 (active); normalized growth (locus YDL185W, strain tfp1, stronger effect = lower value): 0.936 (inactive); normalized growth (locus YDL192W, strain arf1, stronger effect = lower value): 0.0649 (active); normalized growth (locus YDR001C, strain nth1, stronger effect = lower value): 0.0725 (active); normalized growth (locus YDR069C, strain doa4, stronger effect = lower value): 0.0695 (active); normalized growth (locus YDR101C, strain arx1, stronger effect = lower value): 0.0878 (active); normalized growth (locus YDR137W, strain rgp1, stronger effect = lower value): 0.261 (active); normalized growth (locus YDR150W, strain NUM1, stronger effect = lower value): 0.0679 (active); normalized growth (locus YDR159W, strain sac3, stronger effect = lower value): 0.0958 (active); normalized growth (locus YDR162C, strain NBP2, stronger effect = lower value): 0.0537 (active); normalized growth (locus YDR195W, strain ref2): 0.141 (active); normalized growth (locus YDR297W, strain sur2, stronger effect = lower value): 0.0695 (active); normalized growth (locus YDR318W, strain mcm21, stronger effect = lower value): 0.0756 (active); normalized growth (locus YDR334W, strain swr1, stronger effect = lower value): 0.0668 (active); normalized growth (locus YDR335W, strain msn5, stronger effect = lower value): 0.0678 (active); normalized growth (locus YDR363W, strain ESC2, stronger effect = lower value): 0.87 (active); normalized growth (locus YDR388W, stronger effect = lower value): 0.0596 (active); normalized growth (locus YDR392W, strain spt3, stronger effect = lower value): 0.0857 (active); normalized growth (locus YDR502C, strain sam2, stronger effect = lower value): 0.0724 (active); normalized growth (locus YEL003W, strain gim4, stronger effect = lower value): 0.0619 (active); normalized growth (locus YEL037C, strain rad23, stronger effect = lower value): 0.0674 (active); normalized growth (locus YEL061C, strain CIN8 (second series), stronger effect = lower value): 0.0766 (active); normalized growth (locus YEL061C, strain CIN8, stronger effect = lower value): 0.0589 (active); normalized growth (locus YER002W, strain NOP16, stronger effect = lower value): 1.07 (inactive); normalized growth (locus YER015W, strain faa2, stronger effect = lower value): 0.0802 (active); normalized growth (locus YER016W, strain bim1, stronger effect = lower value): 0.0723 (active); normalized growth (locus YER110C, stronger effect = lower value): 0.293 (active); normalized growth (locus YER111C, strain swi4, stronger effect = lower value): 0.36 (active); normalized growth (locus YER155C, strain BEM2 (second series), stronger effect = lower value): 1.01 (inactive); normalized growth (locus YER155C, strain BEM2, stronger effect = lower value): 0.12 (active); normalized growth (locus YER167W, strain BCK2, stronger effect = lower value): 0.0606 (active); normalized growth (locus YFR010W, strain ubp6, stronger effect = lower value): 0.0817 (active); normalized growth (locus YGL078C, strain dbp3, stronger effect = lower value): 0.978 (inactive); normalized growth (locus YGL086W, strain mad1, stronger effect = lower value): 0.0657 (active); normalized growth (locus YGL167C, strain pmr1, stronger effect = lower value): 0.0948 (active); normalized growth (locus YGL173C, strain kem1, stronger effect = lower value): 0.216 (active); normalized growth (locus YGL227W, strain vid30, stronger effect = lower value): 0.0831 (active); normalized growth (locus YGL240W, strain doc1, stronger effect = lower value): 0.554 (active); normalized growth (locus YGL248W, strain PDE1, stronger effect = lower value): 0.0581 (active); normalized growth (locus YGL253W, strain hxk2, stronger effect = lower value): 0.0605 (active); normalized growth (locus YGR078C, strain PAC10, stronger effect = lower value): 0.0702 (active) and 0.956 (inactive); normalized growth (locus YGR135W, strain pre9, stronger effect = lower value): 0.0937 (active); normalized growth (locus YGR229C, strain SMI1, stronger effect = lower value): 0.0673 (active) and 0.0769 (active); normalized growth (locus YGR252W, strain gcn5, stronger effect = lower value): 0.138 (active); normalized growth (locus YHR013C, strain ard1, stronger effect = lower value): 0.169 (active); normalized growth (locus YHR027C, strain rpn1, stronger effect = lower value): 0.0682 (active); normalized growth (locus YHR030C, strain SLT2, stronger effect = lower value): 0.0545 (active) and 0.948 (inactive); normalized growth (locus YHR079C, strain IRE1 (second series), stronger effect = lower value): 0.0763 (active); normalized growth (locus YHR079C, strain IRE1, stronger effect = lower value): 0.961 (inactive); normalized growth (locus YHR094C, strain hxt1, stronger effect = lower value): 0.0748 (active); normalized growth (locus YHR129C, strain ARP1, stronger effect = lower value): 0.0646 (active); normalized growth (locus YHR142W, strain chs7, stronger effect = lower value): 0.0848 (active); normalized growth (locus YHR200W, strain rpn10, stronger effect = lower value): 0.0811 (active); normalized growth (locus YIL066C, strain RNR3, stronger effect = lower value): 0.0614 (active); normalized growth (locus YIL073C, strain SPO22, stronger effect = lower value): 0.113 (active); normalized growth (locus YIL125W, strain kgd1, stronger effect = lower value): 0.982 (inactive); normalized growth (locus YIR030C, strain dcg1, stronger effect = lower value): 0.0766 (active); normalized growth (locus YJL092W, strain hpr5, stronger effect = lower value): 0.0707 (active); normalized growth (locus YJL095W, strain BCK1 (second series), stronger effect = lower value): 0.0585 (active); normalized growth (locus YJL095W, strain BCK1, stronger effect = lower value): 0.0646 (active) and 0.977 (inactive); normalized growth (locus YJL115W, strain asf1, stronger effect = lower value): 0.0851 (active); normalized growth (locus YJL129C, strain trk1, stronger effect = lower value): 0.0827 (active); normalized growth (locus YJL134W, strain LCB3, stronger effect = lower value): 0.108 (active); normalized growth (locus YJL154C, strain vps35, stronger effect = lower value): 0.0623 (active); normalized growth (locus YJL164C, strain tpk1, stronger effect = lower value): 0.0715 (active); normalized growth (locus YJL166W, strain qcr8, stronger effect = lower value): 0.0701 (active); normalized growth (locus YJL168C, strain set2, stronger effect = lower value): 0.0656 (active); normalized growth (locus YJL187C, strain SWE1 (second series), stronger effect = lower value): 0.0593 (active); normalized growth (locus YJL187C, strain SWE1, stronger effect = lower value): 0.0715 (active); normalized growth (locus YJR043C, strain POL32, stronger effect = lower value): 0.0718 (active); normalized growth (locus YJR066W, strain TOR1, stronger effect = lower value): 0.915 (inactive)

Source: PubChem BioAssay AID1159580 (chemical genetic matrix, 2015)
